Reference: PMC5540273 (PLoS ONE, 2017)

Columns and labels:
Conditions in all cases: concentration: 1 μM, replicates: in singlicate; n = 1
[1] = test system: T1, JNK3
T1 construct: gene MAPK10

[2] = test system: KIT-autoinhibited
[3] = test system: KIT
[4] = test system: LATS1
[5] = test system: LATS2
[6] = test system: LCK
[7] = test system: LIMK1
[8] = test system: LIMK2
[9] = test system: T2, LKB1
T2 construct: gene STK11

[10] = test system: T3, LOK
T3 construct: gene STK10

[11] = test system: LRRK2
[12] = test system: LTK
[13] = test system: LYN
[14] = test system: T4, LZK
T4 construct: gene MAP3K13

[15] = test system: MAK
[16] = test system: MAP3K15
[17] = test system: MAP3K1
[18] = test system: MAP3K2
[19] = test system: MAP3K3
[20] = test system: MAP3K4
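Further: KINOMEscan kinase panel screen.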

SMILES	%Inh [1]	%Inh [2]	%Inh [3]	%Inh [4]	%Inh [5]	%Inh [6]	%Inh [7]	%Inh [8]	%Inh [9]	%Inh [10]	%Inh [11]	%Inh [12]	%Inh [13]	%Inh [14]	%Inh [15]	%Inh [16]	%Inh [17]	%Inh [18]	%Inh [19]	%Inh [20]
CNc1nc(-c2ccc3c(N)n[nH]c3c2)cc(N2C[C@@H](C(=O)Nc3ccccc3)CC[C@H]2C)n1 [GSK2298859]	3%	0%	4%	0%	3%	22%	0%	13%	7%	0%	0%	0%	0%	20%	9%	0%	0%	0%	0%	0%
O=C1NC(=O)C(c2ccc(Cl)cc2)=C1Nc1cccc(Cl)c1 [SB-317651]	54%	15%	0%	0%	9%	0%	0%	7%	23%	0%	0%	0%	22%	6%	16%	0%	0%	0%	0%	1%
O=c1cc(N2CCOCC2)nc2n(Cc3cccc(Cl)c3Cl)c3ccccc3n12 [GSK2299009]	3%	0%	36%	0%	16%	43%	4%	24%	8%	0%	0%	39%	0%	0%	15%	3%	7%	21%	0%	0%
Nc1ncnc2occ(-c3ccc4c(c3)CCN4C(=O)Cc3cc(F)ccc3F)c12 [GSK2645446]	0%	0%	66%	0%	19%	5%	0%	22%	0%	33%	0%	0%	0%	0%	0%	0%	0%	6%	0%	50%
CC(=O)c1cccc(NC(=O)NC2CCN(c3ccnc(Nc4ccc(F)cc4)n3)C2)c1 (stereo not shown) [GSK1379710]	22%	4%	49%	0%	2%	12%	11%	22%	23%	0%	14%	0%	0%	28%	47%	7%	3%	0%	0%	30%
